Among the data in PubChem BioAssay (NCI) are growth values, retold here.

The structures appear in SMILES notation. About 83,000 compounds went through this panel and 20% of them were active in at least one assay; those are over-represented in the sample as a whole.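 Compound tested at a single concentration for 48 hours in 96-well plates; a percent growth value below 10 was scored as active.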 Unmarked numbers belong to inactive results. Active and inactive are the calls of the source.

The experiment relates to DU-145 prostate. In words: NCI-60 one-dose screen, 48 h (100 = growth as untreated, 0 = no growth, -100 = all killed). The note with it: 10 µM unless noted.
With `C=C(C)[C@@H]1CC[C@]2(C(=O)OC)CC[C@]3(C)[C@H](CC[C@@H]4[C@@]5(C)C/C(=C/c6cccc(I)c6)C(=O)C(C)(C)[C@@H]5CC[C@]43C)[C@@H]12`, the growth is 113%. Regarding `N#Cc1c(-c2ccc(Cl)cc2)nc(NN=Cc2ccco2)nc1N1CCOCC1`, the growth was 85.4%. With `C=CC(=O)Nc1cccc(Nc2nc(SC)nc(-c3cccc([N+](=O)[O-])c3)c2C#N)c1` the figure was 30%; with `COc1ccc(/C=C/C(=O)c2ccc(O)c(CN3CCN(c4cc5c(cc4F)c(=O)c(C(=O)O)cn5C4CC4)CC3)c2)cc1`, 27.8%. `COc1cc2nc(N3CCCC3)nc(Nc3ccccc3)c2cc1OC`: the growth is 9.82% (active). With `COc1cccc(-c2nc3sccn3c2-c2ccnc(NCCNS(=O)(=O)c3ccccc3)c2)c1` the figure was 20.5%; with `COc1cc(/C=C/C(=O)c2c(C)oc3nc[nH]c(=O)c23)cc(OC)c1OC`, 64.8%; with `C=C(C)[C@@H]1CC[C@]2(C(=O)OC)CC[C@]3(C)[C@H](CC[C@@H]4[C@@]5(C)C/C(=C/c6ccc(OC)cc6)C(=O)C(C)(C)[C@@H]5CC[C@]43C)[C@@H]12`, 91.1%.

As to `O=S(=O)(Nc1ccc(I)cc1F)c1ccc(-c2cnc(C3CC3)o2)cc1`, the growth is 78.2%. `COc1cc2nc(N3CCCC3)nc(NCCc3ccccc3)c2cc1OC`: the growth was 37.6%. Consider `COc1ccc(Nc2nc(SC)nc(-c3cccc([N+](=O)[O-])c3)c2C#N)cc1`, for which the growth was 80.6%. As to `COc1cc(CNc2oc(-c3ccccc3)c(-c3ccccc3)c2C#N)cc(CN2CCN(C)CC2)c1O`, the growth was 59.9%.

On to `COc1ccc(-c2nc3ccc(-c4nc5ccc(N6CCN(c7ccncc7)CC6)cc5[nH]4)cc3[nH]2)cc1OC`, for which the growth was 42.7%. As for `O=C1/C(=C/c2cn(-c3ccccc3)nc2-c2ccccc2)SC(=S)N1CCc1ccccc1`, the growth is 110%. Regarding `CCCN1CCN(c2ccc3nc(-c4ccc5nc(-c6ccc(OCC)cc6)[nH]c5c4)[nH]c3c2)CC1`, the growth is 21.2%. The result for `COc1cccc(-c2nc3sccn3c2-c2ccnc(NCCCNS(=O)(=O)c3cccc(F)c3)c2)c1` reads 31.9%. On to `Cn1c(=O)c2c(nc3n(-c4ccc(Cl)cc4Cl)c(Sc4nc(-c5ccccc5)c(C#N)c(=O)[nH]4)cn23)n(C)c1=O`, for which the growth is 50.5%. In the case of `O=C(/C=C/c1ccccc1)c1ccc(O)c(CN2CCN(c3cc4c(cc3F)c(=O)c(C(=O)O)cn4C3CC3)CC2)c1`, the growth was 31.3%. Turning to `C=CC(=O)Nc1cccc(-c2nc(SC)nc(Nc3ccccc3OC)c2C#N)c1`, the growth is 10.8%. With `COc1cccc(-c2nc3sccn3c2-c2ccnc(NCCNS(=O)(=O)c3ccc(F)cc3)c2)c1` the figure was 26.3%; with `COc1cc2nc(N3CCCC3)nc(NCc3ccccc3)c2cc1OC`, 80.9%. For the molecule `N#Cc1c(-c2ccc(Cl)cc2)nc(N/N=C/c2cccc(Br)c2)nc1N1CCOCC1`, the growth was 59.3%. With `CSc1nc(-c2cccc(NC(=O)CCl)c2)c(C#N)c(=O)n1C` the figure was 77.3%; with `C=CC(=O)Nc1cccc(-c2nc(SC)nc(NCCc3ccc(OC)c(OC)c3)c2C#N)c1`, 56.9%; with `O=C(/C=C/c1cccc([N+](=O)[O-])c1)c1ccc(O)c(CN2CCN(c3cc4c(cc3F)c(=O)c(C(=O)O)cn4C3CC3)CC2)c1`, 22%. The result for `COc1cc(/C=C/C(=O)c2ccc(O)c(CN3CCN(c4cc5c(cc4F)c(=O)c(C(=O)O)cn5C4CC4)CC3)c2)cc(OC)c1OC` reads 24.6%.

As for `CC(C)(O)c1cn(CCCCN2C(=O)C(=O)c3ccccc32)nn1`, the growth is 113%. With `COC(=O)[C@]12CCC(C)(C)C[C@H]1[C@H]1C(=O)C[C@@H]3[C@@]4(C)c5c([nH]c6ccccc6c5=O)C(C)(C)[C@@H]4CC[C@@]3(C)[C@]1(C)CC2` the figure was 86.5%; with `N=C(N)c1ccc(-c2ccc(-c3ccc4ccccc4c3)s2)s1`, -85.4% (active); with `C=CC(=O)Nc1cccc(-c2nc(SC)nc(NCCN3CCOCC3)c2C#N)c1`, 94.7%. With `COc1cc(C=Nc2oc(-c3ccccc3)c(-c3ccccc3)c2C#N)cc(CN2CCCCC2)c1O` the figure was 107%; with `CC1=NN(c2nc(-c3ccc(Cl)cc3)c(C#N)c(N3CCOCC3)n2)C(=O)C1`, 102%; with `COc1cccc(Nc2nc(SC)nc(-c3cccc([N+](=O)[O-])c3)c2C#N)c1`, 81.4%. With `CSc1nc(NCCO)c(C#N)c(-c2cccc([N+](=O)[O-])c2)n1` the figure was 108%.

Regarding `Cn1c(O)c(N=NC(=O)c2cc(-c3ccccc3)on2)c2ccccc21`, the growth was 107%. With `CSc1nc(Nc2cccc(NC(=O)/C(C#N)=C/c3c(Cl)cccc3Cl)c2)c(C#N)c(-c2cccc([N+](=O)[O-])c2)n1` the figure was 58%; with `COc1ccc(-c2nc3ccc(-c4nc5ccc(N6CCN(c7ccccc7)CC6)cc5[nH]4)cc3[nH]2)cc1OC`, -42.4% (active); with `O=C(N=Nc1c(O)[nH]c2ccccc12)c1cc(-c2ccccc2)on1`, 113%.

With `O=C1CC(=NCC(=O)n2c(-c3ccccc3)nc3ccccc32)NN1`, the growth was 115%.
